The source of these data is the supplement of paper PMC9262897, “Low-cost anti-mycobacterial drug discovery using engineered E. coli” (Nature Communications, 2022).

Each structure is given as a SMILES string. Where a name gives a salt, the structure may show the parent alone. ± gives the standard deviation of the averaged measurements.

For the assay, the system named is E. coli TESEC Mtb Asd. The assay can be described thus: growth (OD600 after 10 h); higher = more growth (less inhibition). Particulars: arabinose induction (level): Low; compound 0.1 mM; raw OD600 reference: median of DMSO wells 0.417, cell-free background 0.041. On the procedure: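 TESEC E. coli strains in which the native enzyme is deleted and replaced by arabinose-inducible Mtb Asd, DapB, CysH or TrpD, each grown in its selective medium. Strains were screened against the Prestwick library at 0.1 mM and 1% DMSO in 384-well format at low and high arabinose induction. Growth is read as OD600 after 10 h in triplicate.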
As for `CCCNC(C)(C)COC(=O)c1ccccc1` [Meprylcaine hydrochloride], the growth amounted to 0.338 ± 0.025.

Compound `CN1CCC(=C2c3ccccc3CCc3cccnc32)CC1` [Azatadine maleate] showed a growth of 0.313 ± 0.045.

As to `CNC(=C[N+](=O)[O-])NCCSCc1csc(CN(C)C)n1` [Nizatidine], the growth was 0.438 ± 0.012.

For the compound `Fc1ccc(C(c2ccc(F)cc2)N2CCN(C/C=C/c3ccccc3)CC2)cc1` [Flunarizine dihydrochloride], the growth was 0.056 ± 0.0016.

For `CC(C(=O)O)c1cccc(C(=O)c2ccccc2)c1` (stereo not given) [Ketoprofen], the growth stood at 0.335 ± 0.038.

On to `C1N2CN3CN1CN(C2)C3` [Methenamine], for which the growth stood at 0.33 ± 0.051.

With `Cc1c(N(C)CS(=O)(=O)O)c(=O)n(-c2ccccc2)n1C` [Dipyrone], the growth worked out at 0.452 ± 0.0059.

`Cc1onc(-c2ccccc2)c1-c1ccc(S(N)(=O)=O)cc1` [Valdecoxib] displayed a growth of 0.245 ± 0.045.

In turn, `O=C(C1CCCCC1)N1CC(=O)N2CCc3ccccc3C2C1` (stereo not given) [Praziquantel] registered a growth of 0.278 ± 0.026.

On to `Clc1ccc(Cn2c(CN3CCCC3)nc3ccccc32)cc1` [Clemizole hydrochloride], for which the growth was determined as 0.135 ± 0.0075.

On to `O=C(O)c1ccccc1OP(=O)(O)O` [Fosfosal], for which the growth came to 0.424 ± 0.097.

On to `COc1ccc(C2CNC(=O)C2)cc1OC1CCCC1` (stereo not given) [Rolipram], for which the growth was 0.425 ± 0.047.

In turn, `CCC1=C(C)CN(C(=O)NCCc2ccc(S(=O)(=O)NC(=O)N[C@H]3CC[C@H](C)CC3)cc2)C1=O` [Glimepiride] showed a growth of 0.439 ± 0.052.

Compound `CC(=O)Nc1c(I)c(C(=O)N[C@H]2C(O)O[C@H](CO)[C@@H](O)[C@@H]2O)c(I)c(N(C)C(C)=O)c1I` (stereo not given in full) [Metrizamide] had a growth of 0.352 ± 0.0067.

`CN(C(=O)C(Cl)Cl)c1ccc(OC(=O)c2ccco2)cc1` [Diloxanide furoate]: the growth was found to be 0.353 ± 0.024.

In turn, `Cc1c(Cl)cccc1Nc1ccccc1C(=O)O` [Tolfenamic acid] showed a growth of 0.052 ± 0.004.

Consider `COc1ccc(C(=O)CC(=O)c2ccc(C(C)(C)C)cc2)cc1` [Avobenzone], for which the growth stood at 0.27 ± 0.0061.

Compound `NCc1ccccc1CC(=O)N[C@@H]1C(=O)N2C(C(=O)O)=C(CSc3nnnn3CC(=O)O)CS[C@H]12` [Ceforanide] returned a growth of 0.315 ± 0.033.

`CN(C)CCCN1c2ccccc2CCc2ccccc21` [Imipramine hydrochloride] had a growth of 0.363 ± 0.063.

For the compound `COc1ccc(-c2cc(=O)c3c(O)cc(O[C@@H]4O[C@H](CO[C@@H]5O[C@@H](C)[C@H](O)[C@@H](O)[C@H]5O)[C@@H](O)[C@H](O)[C@H]4O)cc3o2)cc1O` [Diosmin], the growth worked out at 0.358 ± 0.04.

The compound `COC(=O)N/N=C/c1c[n+]([O-])c2ccccc2[n+]1[O-]` [Carbadox] yielded a growth of 0.192 ± 0.054.

`N=C(N)NC(=O)c1nc(Cl)c(N)nc1N` [Amiloride hydrochloride dihydrate] displayed a growth of 0.428 ± 0.033.

For `Nc1nc(Cl)nc2c1ncn2[C@H]1C[C@H](O)[C@@H](CO)O1` [Cladribine], the growth amounted to 0.217 ± 0.015.

In the case of `CO[C@@]1(NC(=O)C2SC(=C(C(N)=O)C(=O)O)S2)C(=O)N2C(C(=O)O)=C(CSc3nnnn3C)CS[C@@H]21` (stereo not given in full) [Cefotetan], the growth amounted to 0.048 ± 0.0045.

`CC(=O)O[C@H]1C[C@@]2(C)[C@@H](C[C@@H](O)[C@H]3[C@@]4(C)CC[C@@H](O)[C@@H](C)[C@@H]4CC[C@@]32C)/C1=C(\CCC=C(C)C)C(=O)O` [Fusidic acid sodium salt] displayed a growth of 0.0478 ± 0.0026.

`COc1ccc(CN(CCN(C)C)c2ccccn2)cc1` [Pyrilamine maleate]: the growth came out at 0.426 ± 0.034.

Regarding `C#C[C@]1(O)CC[C@H]2[C@@H]3CCC4=Cc5oncc5C[C@]4(C)[C@H]3CC[C@@]21C` [Danazol], the growth came to 0.277 ± 0.022.

The compound `CCN(CC)C(C)CN1c2ccccc2Sc2ccccc21` (stereo not given) [Ethopropazine hydrochloride] came in with a growth of 0.289 ± 0.03.

Turning to `CCCNC(C)C(=O)Nc1c(C)csc1C(=O)OC` (stereo not given) [Articaine hydrochloride], the growth was 0.442 ± 0.02.

`Cc1ccc(Cl)c(Nc2ccccc2C(=O)O)c1Cl` [Meclofenamic acid sodium salt monohydrate] yielded a growth of 0.0796 ± 0.0032.

Regarding `CC(=O)Nc1ccc(OCC(O)CNC(C)C)cc1` (stereo not given) [Practolol], the growth is 0.424 ± 0.027.

Take `CN(C)CCOC(=O)COc1ccc(Cl)cc1` [Meclofenoxate hydrochloride]: the growth came to 0.426 ± 0.029.

Compound `NCCNCCNCCNCCN` [Tetraethylenepentamine pentahydrochloride] returned a growth of 0.441 ± 0.0047.

For the compound `C#C[C@]1(O)CC[C@H]2[C@@H]3CCC4=CC(=O)CC[C@@H]4[C@H]3CC[C@@]21C` [Norethindrone], the growth is 0.362 ± 0.058.

`Nc1c(Br)cc(Br)cc1CN[C@H]1CC[C@H](O)CC1` [Ambroxol hydrochloride] registered a growth of 0.318 ± 0.06.

On to `Clc1ccc(C(c2ccccc2Cl)C(Cl)Cl)cc1` (stereo not given) [Mitotane], for which the growth is 0.204 ± 0.018.

Consider `Cc1nc2ccccn2c(=O)c1CCN1CCC(C(=O)c2ccc(F)cc2)CC1` [Pirenperone], for which the growth amounted to 0.395 ± 0.089.

The compound `O=c1cc(-c2ccc(O)c(O)c2)oc2cc(O)cc(O)c12` [Luteolin] gave a growth of 0.063 ± 0.0053.

Regarding `CC[N+](C)(C)c1cccc(O)c1` [Edrophonium chloride], the growth is 0.403 ± 0.013.

`CCn1cc(C(=O)O)c(=O)c2cc(F)c(N3CCNC(C)C3)c(F)c21` (stereo not given) [Lomefloxacin hydrochloride] came in with a growth of 0.0494 ± 0.0013.
